Most compounds without a hit are left out; they make up all but 8.6% or so of the library.
Lassa entry – blocks Lassa virus binding or cell entry. Potency, µM (top dose mostly 49.2 µM), without a hit: at the top dose activity change, negative = inhibition, most hits filed as inhibitors. AID 720533. Lassa virus pseudotyped entry inhibition, cell-based qHTS. hit rate 4.1% among 18,000
MARV entry inh – blocks Marburg virus binding or cell entry; AID 720532; Potency, µM (series often up to 49.2 µM), for inactives: at the highest dose activity change, negative = inhibition, actives largely listed as inhibitors; hit rate 6.5% among 18,000; Marburg virus pseudotype entry/binding inhibition, cell-based
* marks the source's active call; other numbers are inactive results; ? = inconclusive; / = no result given; ! = not active in a repeat; [ ] = dose if it differs, or a comment. Calls come from the whole dose curve; tested in HEK293 cells. % is set by controls: 0 for no effect and ±100 for the full control effect; potency is the fitted concentration of half-maximal effect.

SMILES | Lassa entry | MARV entry inh
c1cc(CN2CCCCC2)cc(OCCCNc2nc3ccccc3s2)c1 | ? | 16µM*
COc1cccc2c1C(=O)c1c(O)c3c(c(O)c1C2=O)C[C@@](O)(C(C)=O)C[C@@H]3O[C@H]1C[C@H](N)[C@H](O)[C@H](C)O1 | 35µM*! | ?
C=CC[C@@]1(C(=O)OC)C=C[C@@H](C)[C@H](c2ccccc2Br)N1C(=O)C(F)(F)F | ? | -11%[8.59 µM]
O=C1c2ccccc2CN2C(=O)c3ccccc3CN12 | -21% | -1%
CC(C)(C)NC[C@H](O)COc1cccc2[nH]c(=O)[nH]c12 | -7% | 6%
COc1cc(OC)c(CN2CCOc3ccc(CN4CCC(O)CC4)cc3C2)c(OC)c1 | ? | 14µM*
Cc1nc(-c2ccc(OCC(C)C)c(C#N)c2)sc1C(=O)O | 7.9µM* | ?
CN1C[C@H](CNC(=O)OCc2ccccc2)C[C@H]2c3cccc4c3c(cn4C)C[C@@H]21 | ? | 10µM*
CC(C)=CCC1=C(O)c2ccccc2C(=O)C1=O | ? | 5µM*
OC(c1ccccc1)(c1ccccc1)C1CCNCC1 | -1%[17.8 µM] | -25%[17.8 µM]
CC1CC2C(C(O)C[C@]3(C)C2CC[C@]3(O)C(=O)CO)[C@]2(C)C=CC(=O)C=C12 (some centres undefined) | 4% | 5%
CCN(CC)CCOC(=O)C1(C2CCCCC2)CCCCC1 | ? | 11µM*!
COc1ccc(/C=C\C(=O)Nc2ccccc2C(=O)O)cc1OC | 20µM* | 40µM*
CCCCNCCS(=O)(=O)NCc1ccccc1OC | 12% | ?
Cc1ccc2c(=O)c3ccccc3n(CCCN)c2c1C | 10µM*! | 10µM*
COc1ccccc1CNc1ncncc1-c1ccccc1CN(C)C | -22% | ?
COC(=O)C1=C(C#N)NC(C)=C(C(=O)OC(C)C)C1c1cccc([N+](=O)[O-])c1 (centres undefined) | -25% | ?
CCCCCCCCCC[n+]1cccc([C@@H]2CCCN2C)c1 | ? | 6.3µM*
O=C(O)CCCCCCNC1c2ccccc2CCc2ccccc21 | -12% | 6%
C=C(C#CCCO)CCN1C=C(C(=O)OCC)C(c2ccccc2)NC1=O (centres undefined) | 59%[8.59 µM] | 2%[8.59 µM]
C(#CCN1CCCC1)CN1CCCC1 | ? | 8.9µM*
Cc1cc(C)cc(C(=O)OC2C[C@H]3CC[C@@H](C2)N3C)c1 (some centres undefined) | ? | 11µM*
Oc1ccc2c3c1O[C@H]1c4oc5ccccc5c4C[C@]4(O)[C@H](C2)N(CC2CC2)CC[C@@]314 | 28µM* | 28µM*
COc1cccc(CN2CCOc3ccc(CN4C[C@@H](C)O[C@@H](C)C4)cc3C2)c1OC | -9% | 3%
CC(C)NCC(O)COc1ccccc1-n1cccc1 (centres undefined) | 4% | ?
SMILES | Lassa entry | MARV entry inh
O=C(O)c1cc2ccccc2c(Cc2c(O)c(C(=O)O)cc3ccccc23)c1O | -3% | 14%
CN(C(=O)Cc1ccccc1)[C@H](CN1CCCC1)c1ccccc1 | -2% | ?
O=C(OCC(O)CO)c1ccccc1Nc1ccnc2cc(Cl)ccc12 (centres undefined) | -13% | -11%
N[C@@H](CO)C(=O)O | 5% | 2%
CO[C@@H]1CC[C@@]2(C)[C@@H](CC[C@@]3(C)[C@H]2CC=C2[C@H]4CC(C)(C)[C@H](O)[C@@H](OC(C)=O)[C@]4(CO)[C@H](O)C[C@]23C)[C@@]1(C)CO (tested in a mixture with another compound) | 9%[17.8 µM] | -24%[17.8 µM]
Cc1ccc([C@H]2C[C@H](n3cc(COC(=O)c4ccccc4)nn3)[C@@H](O)CN2CC2CCCCC2)cc1 | -18% | ?
CCCCCCC(=O)O[C@H]1CC[C@H]2[C@@H]3CCc4cc(O)ccc4[C@H]3CC[C@]12C | 32µM* | 4%
Cc1cnc(CNc2ncnc3ccc(-c4ccccc4CN(C)C)cc23)cn1 | 1% | -23%
O=C(/C=C/c1ccc(O)c(O)c1)c1ccc(O)cc1O | -22% | -28%
O=[N+]([O-])c1cc([As](=O)(O)O)ccc1O | -2%[17.8 µM] | 1%[17.8 µM]
C=CC[C@@H]1C=C[C@H](ON=C(C)CCN2CCCCc3nc(C)c(C)cc32)[C@H](CO)O1 | -5%[8.59 µM] | -23%[8.59 µM]
C[C@H](N)Cc1c[nH]c2ccc(O)cc12 | -6% | 3%
O=C(OCc1cn([C@H]2C[C@H](c3ccc(Cl)cc3)N(Cc3cccs3)C[C@H]2O)nn1)c1ccccc1 | -23% | ?
COc1cc(O)c(C(=O)c2ccccc2)cc1S(=O)(=O)O | -11% | -1%
Oc1ccc(Cl)c2cccnc12 | -1% | 13%
CN(CCc1ccc(Cl)c(Cl)c1)C[C@@H](O)COc1ccc(NS(C)(=O)=O)cc1 | -21% | 14µM*
CCCCC1=CC2=C(c3ccco3)C(=O)C(C)(OC(=O)c3ccc(OC)cc3)C(=O)C2=CN1CCCN(CC)CC (centres undefined) | -16%[8.59 µM] | ?
C=CCc1cccc(/C=N/NC(=O)CN2CCN(Cc3ccccc3)CC2)c1O | 13µM* | ?
Cc1cc(I)ccc1Nc1c(C(=O)NOCC2CC2)cc(F)c(F)c1F | ? | 11µM*
CC(C)c1c(C(=O)NCc2cccnc2)cnn1-c1nccc(-c2cccs2)n1 | -18% | -19%
COc1cccc(C=NNc2ncnc3c2cnn3-c2cccc(OC)c2)c1 | -45% | -19%
CCCCCCCCc1ccc(-c2ccc(C(=O)O)cc2)cc1 | 9% | -1%
O=S(=O)(O)c1cc(N=C=S)ccc1/C=C/c1ccc(N=C=S)cc1S(=O)(=O)O | 34% | -3%
COc1cc(O)c2c(c1)C(=O)c1cc(C)cc(O)c1C2=O | 0% | -5%
CCC1CN(Cc2c(C)nc3sccn23)Cc2cc(OC)ccc2O1 (centres undefined) | 1% | ?
SMILES | Lassa entry | MARV entry inh
CCCC(=O)O[C@@H]1[C@@H](C)[C@@]2(O)[C@@H](C=C(CO)C[C@@]3(O)C(=O)C(C)=C[C@@H]23)[C@@H]2C(C)(C)[C@]12OC(=O)CCC | -7% | -14%
CN(c1ccc(NC(=O)Nc2c(Cl)cccc2Cl)cc1)c1ccnc(Nc2cccc(CS(C)(=O)=O)c2)n1 | -48% | -44%
Cc1ccc(S(=O)(=O)/C=C/C#N)cc1 | 7.1µM* | 2.8µM*
Cc1cc(C(=O)NCc2nnc3n2CCN(Cc2ccc(C)c(C)c2)CC3)c(C)o1 | -14% | -15%
O=C1C=CC2=C3c4cc(O)c(O)cc4CC3(O)COC2=C1O (centres undefined) | -16% | 3.2µM*
CC(N)C(O)c1cccc(O)c1 (centres undefined) | 0% | -23%
N#CCCCS(=O)(=O)c1nnnn1C1CCCCC1 | 3% | -14%
CN1CCCCC1Cn1cc(C(=O)c2cc([N+](=O)[O-])ccc2I)c2ccccc21 (centres undefined) | ? | 10µM*
CN(C)CC[C@@H](c1ccccc1)c1ccccn1 | -13%[17.8 µM] | -2%[17.8 µM]
CN(CC1COCCO1)C(=O)c1cnn(-c2ncc3c(n2)-c2ccccc2CCC3)c1C1CC1 (centres undefined) | -5% | 51%
CN1C[C@H](C(=O)N[C@]2(C)O[C@@]3(O)[C@@H]4CCCN4C(=O)[C@H](Cc4ccccc4)N3C2=O)C=C2c3cccc4[nH]cc(c34)C[C@H]21 | -24% | -11%
c1ccc2sc(N3CCN(Cc4ccc5c(c4)OCO5)CC3)nc2c1 | 34% | 8%
CN(C)CC/C=C1/c2ccccc2COc2ccccc21 | 3% | ?
CCN1CCC[C@H]1CNC(=O)c1c(OC)ccc(Br)c1OC | -14% | 15%

Compound activity: PubChem BioAssay, National Center for Advancing Translational Sciences (NCATS)
